Results: paper PMC6451091, “NextPBM: a platform to study cell-specific transcription factor binding and cooperativity”
Whole data set: some 3,700 sequences, median “z-score” near 4, cut for the highest 2% near 8.4. This is one part of a sample in which the highest values are shown more often than they occur.

Experiments:
PU.1 (IVT) [1] = target: PU.1 (IVT) (UniProt P17947 1-270); test: protein-binding microarray (PBM); 20 mM HEPES pH 7.9, 100 mM NaCl, 1 mM DTT, 0.2 mg/mL BSA, 0.02% Triton X-100, 2% milk, 0.4 mg/mL salmon testes DNA; 1 h; temperature not stated; high values mean tight binding; conditions: dsDNA, one strand shown
How it was run: (§1)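 PU.1, full-length and untagged, came from coupled human in vitro transcription/translation and was bound for 1 h to double-stranded DNA microarrays of 20-bp genomic sites and single-nucleotide variants in HEPES pH 7.9, 100 mM NaCl, 2% milk and salmon testes DNA. After antibody detection, the values were taken as z-scores of scanned fluorescence normalised by linear regression.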

PU.1 (IVT) [2] = target: PU.1 (IVT) (UniProt P17947 1-270); test: as above; conditions: dsDNA, one strand shown; remark: listed apart in the source
How it was run: as §1

Row | Sequence | binding signal (PU.1 (IVT) [1]) | binding signal (PU.1 (IVT) [2])
1 | GCCTAGCACAAAAAAAGGAAGTCTGTTTTGTGCTAGGTCTTGATTCGCTTGACGCTGCTG | 6.43 z-score | 
2 | GCCTAGCACAAAAAGGGGAAGTTGGGGATGTGCTAGGTCTTGATTCGCTTGACGCTGCTG |  | 8.45 z-score
3 | GCCTAGCACAAAAAAGGGAAGTGGATGCTGTGCTAGGTCTTGATTCGCTTGACGCTGCTG |  | 7.67 z-score
4 | GCCTAGCACAAAAAGGGGAAGTCAATTTTGTGCTAGGTCTTGATTCGCTTGACGCTGCTG |  | 8.55 z-score
5 | GCCTAGCACAAAAAGGGGAAGTGACTTTCGTGCTAGGTCTTGATTCGCTTGACGCTGCTG |  | 8.66 z-score
6 | GCCTAGCACAAAGAAGGGAAGTGACTTGCGTGCTAGGTCTTGATTCGCTTGACGCTGCTG |  | 3.86 z-score
7 | GCCTAGCACAAAAAGGGGAAGTCAAATTGGTGCTAGGTCTTGATTCGCTTGACGCTGCTG |  | 8.09 z-score
8 | GCCTAGCACAAAAGGAGGAAGTACTGTGAGTGCTAGGTCTTGATTCGCTTGACGCTGCTG |  | 7.12 z-score
9 | GCCTAGCACAAAAAAGGGAAGTGAAGTACGTGCTAGGTCTTGATTCGCTTGACGCTGCTG |  | 7.2 z-score
10 | GCCTAGCACAAAAAGGGGAAGTGATGGCGGTGCTAGGTCTTGATTCGCTTGACGCTGCTG |  | 8.22 z-score
11 | GCCTAGCACAAAAAGGGGAAGTACTGCGAGTGCTAGGTCTTGATTCGCTTGACGCTGCTG |  | 8.58 z-score
12 | GCCTAGCACAAAAAAGGGAAGTGCAAGATGTGCTAGGTCTTGATTCGCTTGACGCTGCTG |  | 7.79 z-score
13 | GCCTAGCACTTAAACAGGAAGTGTGTAATGTGCTAGGTCTTGATTCGCTTGACGCTGCTG |  | 5.79 z-score
14 | GCCTAGCACTTAAGGAGGAACTGAAACCAGTGCTAGGTCTTGATTCGCTTGACGCTGCTG | 2.65 z-score | 
15 | GCCTAGCACTAAAGGAGGAACTGAAAACAGTGCTAGGTCTTGATTCGCTTGACGCTGCTG | 3.62 z-score | 
16 | GCCTAGCACTAAAAGAGGAACTGAAACCAGTGCTAGGTCTTGATTCGCTTGACGCTGCTG |  | 6.72 z-score
17 | GCCTAGCACCTGCAAAGGAAGTCTGGGCCGTGCTAGGTCTTGATTCGCTTGACGCTGCTG | 0.767 z-score | 
18 | GCCTAGCACTGGAAGAGGAAGTTGGTTTTGTGCTAGGTCTTGATTCGCTTGACGCTGCTG |  | 7.15 z-score
19 | GCCTAGCACCATTTGTAGAAGTACTGTGCGTGCTAGGTCTTGATTCGCTTGACGCTGCTG | 0.808 z-score | 
20 | GCCTAGCACAAAAAGCAGAAGTGTTCTGTGTGCTAGGTCTTGATTCGCTTGACGCTGCTG |  | 6.88 z-score

Row | Sequence | binding signal (PU.1 (IVT) [1]) | binding signal (PU.1 (IVT) [2])
21 | GCCTAGCACAAAAAGGGGAAGTGTGCTGCGTGCTAGGTCTTGATTCGCTTGACGCTGCTG |  | 8.33 z-score
22 | GCCTAGCACAAAAAGGGGAAGTGCTTTCTGTGCTAGGTCTTGATTCGCTTGACGCTGCTG |  | 8.76 z-score
23 | GCCTAGCACAAAAAGGGGAAGTCTGGACTGTGCTAGGTCTTGATTCGCTTGACGCTGCTG |  | 7.65 z-score
24 | GCCTAGCACGAAAAGAGGAAGTCAAACTTGTGCTAGGTCTTGATTCGCTTGACGCTGCTG |  | 8.22 z-score
25 | GCCTAGCACGAAAAGAGGAAGTGGAATTTGTGCTAGGTCTTGATTCGCTTGACGCTGCTG |  | 8.92 z-score
26 | GCCTAGCACGAAAAGAGGAAGTCAAATTCGTGCTAGGTCTTGATTCGCTTGACGCTGCTG |  | 8.31 z-score
27 | GCCTAGCACGAAATGAGGAAGTGGCTGGTGTGCTAGGTCTTGATTCGCTTGACGCTGCTG |  | 7.9 z-score
28 | GCCTAGCACAGAAAAAGGAAGTGGAATTTGTGCTAGGTCTTGATTCGCTTGACGCTGCTG |  | 6.29 z-score
29 | GCCTAGCACGAAATGAGGAAGTGCTAGTGGTGCTAGGTCTTGATTCGCTTGACGCTGCTG |  | 8.07 z-score
30 | GCCTAGCACGAAAAGAGGAAGTCAGAAATGTGCTAGGTCTTGATTCGCTTGACGCTGCTG |  | 8.35 z-score
31 | GCCTAGCACGAAAAGAGGAAGTCGAATTAGTGCTAGGTCTTGATTCGCTTGACGCTGCTG |  | 8.06 z-score
32 | GCCTAGCACGGAAAGAGGAAGTCAAAAATGTGCTAGGTCTTGATTCGCTTGACGCTGCTG |  | 7.85 z-score
33 | GCCTAGCACGAAAAGAGGAAGTCAGACTAGTGCTAGGTCTTGATTCGCTTGACGCTGCTG |  | 8.15 z-score
34 | GCCTAGCACGAAATGAGGAAGTGAAATTGGTGCTAGGTCTTGATTCGCTTGACGCTGCTG |  | 8.42 z-score
35 | GCCTAGCACGAAAAGAGGAAGTCAAATTTGTGCTAGGTCTTGATTCGCTTGACGCTGCTG |  | 8.44 z-score
36 | GCCTAGCACAAAAAAAGGAAATGAAAGTAGTGCTAGGTCTTGATTCGCTTGACGCTGCTG |  | 3.32 z-score
37 | GCCTAGCACGTCAAAAAAAGGAAAAAGCCGTGCTAGGTCTTGATTCGCTTGACGCTGCTG | 0.885 z-score | 
38 | GCCTAGCACAAGAAGCGGAAGTGAAAGACGTGCTAGGTCTTGATTCGCTTGACGCTGCTG |  | 6.8 z-score
39 | GCCTAGCACAGAAAAAGGAACTGGCTAGAGTGCTAGGTCTTGATTCGCTTGACGCTGCTG | 3.75 z-score | 
40 | GCCTAGCACCAAAAGAGGAAGTGAGAAGCGTGCTAGGTCTTGATTCGCTTGACGCTGCTG |  | 8.31 z-score
